Measurements from PubChem BioAssay (NCI).
About 83,000 compounds went through this panel and 20% of them were active in at least one assay; those are over-represented in the sample as a whole.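 Each cell line was grown in a 96-well plate and treated with one concentration of compound for 48 hours. Values below 10 were considered active.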 The source made the active and inactive calls.

Assays:
Test in all cases: NCI-60 one-dose screen, 48 h (100 = growth as untreated, 0 = no growth, -100 = all killed)
Conditions in all cases: 10 µM
[1] = system: NCI-H23 lung
[2] = system: NCI-H226 lung
[3] = system: NCI-H322M lung
[4] = system: HOP-62 NSCLC
[5] = system: NCI-H460 lung
[6] = system: HOP-92 NSCLC
[7] = system: NCI-H522 lung
[8] = system: A549/ATCC NSCLC
[9] = system: 786-0 renal
[10] = system: COLO 205 colon

Measured: growth

C=CCNCCCN1C(=O)c2ccc3c4c(ccc(c24)C1=O)C(=O)N(CCCNCC=C)C3=O
active: [1] -55.6% | [2] -30.8% | [3] -48.3% | [4] -53% | [5] -56.7% | [6] -21.6% | [7] -77.3% | [8] -73.6% | [9] -31% | [10] -86.8%

COc1ccc(C2C=C(c3ccc(Cl)c(Cl)c3)N=C3SC(C)=CN32)cc1 (centres undefined)
inactive: [1] 92.2% | [2] 86.5% | [3] 98.7% | [4] 99.5% | [5] 101% | [6] 98.7% | [7] 77.3% | [8] 81.6% | [9] 90.7% | [10] 104%

COc1cccc(C(=O)NNc2nc(N3CCOCC3)nc(N3CCN(C(c4ccccc4)c4ccccc4)CC3)n2)c1
inactive: [1] 84.2% | [2] 83.6% | [3] 82.8% | [4] 82.2% | [5] 87.8% | [6] 70.3% | [7] 86.6% | [8] 62.4% | [9] 86.6% | [10] 75.4%

O=[N+]([O-])c1ccc(Br)o1
inactive: [1] 94.4% | [2] 93.1% | [3] 103% | [4] 100% | [5] 113% | [6] 102% | [7] 84.4% | [8] 104% | [9] 99.2% | [10] 105%

Cc1cc(=O)oc2cc(OCc3cn(CC(O)CO)nn3)ccc12 (centres undefined)
inactive: [1] 94.1% | [2] 104% | [3] 109% | [4] 103% | [5] 111% | [6] 111% | [7] 107% | [8] 105% | [9] 111% | [10] 108%

Nc1nsc(C(=O)c2ccc(O)cc2)n1
inactive: [1] 98.6% | [2] 104% | [3] 105% | [4] 76.4% | [5] 110% | [6] 88% | [7] 91.8% | [8] 83.7% | [9] 117% | [10] 106%

CCCCCCOc1ccc(/C=C/C(=O)c2ccc(B(O)O)cc2)cc1
inactive: [1] 76.2% | [2] 75.6% | [3] 85.9% | [4] 89.8% | [5] 91.7% | [7] 66.1% | [8] 75.7% | [9] 73% | [10] 103%
active: [6] 5.7%

CCCCCCCCCCCCCCCCCBr
inactive: [1] 106% | [2] 94.9% | [3] 94.6% | [4] 104% | [5] 106% | [6] 98.8% | [7] 98.4% | [8] 108% | [9] 104% | [10] 106%

Cc1ccc2c(c1)-c1cc(C)nn1-c1ccc(C#N)cc1O2
inactive: [1] 78.2% | [2] 75.4% | [3] 81.5% | [4] 51.6% | [5] 60.5% | [6] 69.1% | [7] 15.2% | [8] 51.6% | [9] 86.4% | [10] 66.3%

Cc1ccc(S(=O)(=O)Nc2cccc3[nH]c(C(F)(F)F)nc23)cc1
active: [5] 7.86% | [6] -3.66% | [7] -6.23% | [10] -21.6%
inactive: [1] 39.5% | [2] 68.4% | [3] 36.4% | [4] 36.4% | [8] 24% | [9] 47.7%

O=C(N/N=C/c1ccccc1O)c1ccccc1
inactive: [1] 41.3% | [2] 27.2% | [3] 34.3% | [4] 38.9% | [8] 38.7% | [9] 17.9%
active: [5] 9.53% | [6] 7.78% | [7] -4.7%

COc1ccc(C(=O)c2sc3nc(-c4cccs4)ccc3c2N)cc1OC
active: [6] -0.708%
inactive: [1] 74.3% | [2] 73% | [3] 85% | [4] 70.6% | [5] 36.1% | [7] 24% | [8] 35.8% | [9] 70.7% | [10] 40.9%

CNC(=O)c1cc(Oc2ccc(NC(=O)Nc3ccc(Cl)c(OC4CCCCC4)c3)c(F)c2)ccn1
inactive: [1] 21.4% | [2] 48.4% | [3] 75.8% | [4] 70.5% | [5] 37.9% | [6] 36% | [8] 26.6% | [9] 90.4% | [10] 33.2%
active: [7] 9.84%

O=C1/C(=C/c2ccc(O)cc2O)N=C2SCCCN12
inactive: [1] 95.2% | [2] 106% | [3] 97.8% | [4] 85.4% | [5] 110% | [6] 108% | [7] 92.3% | [8] 92.1% | [9] 81.9% | [10] 106%
